Assay results reported in PubChem BioAssay AID1159580 (chemical genetic matrix, 2015).
The whole screen tested about 5,500 compounds, of which about 2,000 (36%) were called active. Roughly 18% stayed inconclusive and do not appear here. No stated cut-off is given here; in the data, active means normalized growth mostly below about 0.91 (no sharp cut-off); inconclusive means no clear call, values can overlap the other calls; inactive means mostly above about 0.92. Some of the results follow.

Test: chemical genetic growth profiling, strain panel (AID 1159580);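 further: tested at 20 µM; growth read once vehicle control cultures reached saturation at 30 °C; 1 = growth at the plate median or of vehicle wells; lower values mean less growth of the strain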
Settings: growth OD
[1] = S. cerevisiae deletion strains, locus YAL013W, strain DEP1, active compounds read low
[2] = S. cerevisiae deletion strains, locus YBR229C, strain ROT2, active compounds read low
[3] = S. cerevisiae deletion strains, locus YDL101C, strain DUN1, active compounds read low
[4] = S. cerevisiae deletion strains, locus YDL134C, strain PPH21, active compounds read low
[5] = S. cerevisiae deletion strains, locus YDR150W, strain NUM1, active compounds read low
[6] = S. cerevisiae deletion strains, locus YEL061C, strain CIN8, active compounds read low
[7] = S. cerevisiae deletion strains, locus YGR078C, strain PAC10, active compounds read low
[8] = S. cerevisiae deletion strains, locus YHR030C, strain SLT2, active compounds read low
[9] = S. cerevisiae deletion strains, locus YJR043C, strain POL32, active compounds read low
[10] = S. cerevisiae deletion strains, locus YJR075W, strain HOC1, active compounds read low
[11] = S. cerevisiae deletion strains, locus YKL190W, strain CNB1, active compounds read low
[12] = S. cerevisiae deletion strains, locus YLR039C, strain RIC1, active compounds read low
[13] = S. cerevisiae deletion strains, locus YLR262C, strain YPT6, active compounds read low
[14] = S. cerevisiae deletion strains, locus YMR263W, strain SAP30, active compounds read low
[15] = S. cerevisiae deletion strains, locus YMR307W, strain GAS1, active compounds read low
[16] = S. cerevisiae deletion strains, locus YNL153C, strain GIM3, active compounds read low
[17] = S. cerevisiae deletion strains, locus YNL322C, strain KRE1, active compounds read low
[18] = S. cerevisiae deletion strains, locus YPL055C, strain LGE1, active compounds read low
[19] = S. cerevisiae deletion strains, locus YPL241C, strain CIN2, active compounds read low

Measured: normalized growth

CNC(=O)Oc1cccc2c1OC(C)(C)C2
inactive: [1] 1.01 | S. cerevisiae deletion strains, locus YBR021W, strain FUR4, active compounds read low 0.994 | [2] 1 | S. cerevisiae deletion strains, locus YCL029C, strain bik1, active compounds read low 1 | S. cerevisiae deletion strains, locus YDL035C, strain GPR1, active compounds read low 1.01 | S. cerevisiae deletion strains, locus YDL074C, strain BRE1, active compounds read low 1.03 | [3] 1.02 | [4] 0.997 | S. cerevisiae deletion strains, locus YDL185W, strain tfp1, active compounds read low 0.978 | S. cerevisiae deletion strains, locus YDL192W, strain arf1, active compounds read low 1 | S. cerevisiae deletion strains, locus YDR101C, strain arx1, active compounds read low 0.992 | [5] 1.01 | S. cerevisiae deletion strains, locus YDR162C, strain NBP2, active compounds read low 1.01 | S. cerevisiae deletion strains, locus YDR318W, strain mcm21, active compounds read low 0.995 | S. cerevisiae deletion strains, locus YDR388W, active compounds read low 0.996 | S. cerevisiae deletion strains, locus YDR502C, strain sam2, active compounds read low 1 | [6] 1 | S. cerevisiae deletion strains, locus YER110C, active compounds read low 0.993 | S. cerevisiae deletion strains, locus YER155C, strain BEM2, active compounds read low 1.02 | S. cerevisiae deletion strains, locus YER167W, strain BCK2, active compounds read low 1.02 | S. cerevisiae deletion strains, locus YGL078C, strain dbp3, active compounds read low 0.979 | S. cerevisiae deletion strains, locus YGL086W, strain mad1, active compounds read low 0.995 | S. cerevisiae deletion strains, locus YGL248W, strain PDE1, active compounds read low 1.01 | [7] 1.01 | S. cerevisiae deletion strains, locus YGR135W, strain pre9, active compounds read low 1 | S. cerevisiae deletion strains, locus YGR229C, strain SMI1, active compounds read low 1.02 | S. cerevisiae deletion strains, locus YGR252W, strain gcn5, active compounds read low 0.99 | [8] 1.01 | S. cerevisiae deletion strains, locus YHR079C, strain IRE1 (second series), active compounds read low 0.996 | S. cerevisiae deletion strains, locus YHR094C, strain hxt1, active compounds read low 0.994 | S. cerevisiae deletion strains, locus YHR129C, strain ARP1, active compounds read low 1.01 | S. cerevisiae deletion strains, locus YHR200W, strain rpn10, active compounds read low 1 | S. cerevisiae deletion strains, locus YIL066C, strain RNR3, active compounds read low 1.01 | S. cerevisiae deletion strains, locus YIL073C, strain SPO22, active compounds read low 1.04 | S. cerevisiae deletion strains, locus YIL125W, strain kgd1, active compounds read low 0.987 | S. cerevisiae deletion strains, locus YIR030C, strain dcg1, active compounds read low 0.996 | S. cerevisiae deletion strains, locus YJL095W, strain BCK1, active compounds read low 1 | S. cerevisiae deletion strains, locus YJL134W, strain LCB3, active compounds read low 1 | S. cerevisiae deletion strains, locus YJL168C, strain set2, active compounds read low 0.997 | S. cerevisiae deletion strains, locus YJL187C, strain SWE1 (second series), active compounds read low 1.01 | [9] 1.01 | [10] 1.01 | S. cerevisiae deletion strains, locus YKL009W, strain mrt4, active compounds read low 1.01 | S. cerevisiae deletion strains, locus YKL068W, active compounds read low 0.987 | S. cerevisiae deletion strains, locus YKL085W, strain MDH1 (second series), active compounds read low 0.978 | S. cerevisiae deletion strains, locus YKL085W, strain MDH1, active compounds read low 0.978 | [11] 1.02 | S. cerevisiae deletion strains, locus YKR001C, strain vps1, active compounds read low 0.999 | [12] 1.04 | S. cerevisiae deletion strains, locus YLR058C, strain SHM2, active compounds read low 1.01 | S. cerevisiae deletion strains, locus YLR102C, strain apc9, active compounds read low 1 | [13] 1.06 | S. cerevisiae deletion strains, locus YLR268W, strain sec22, active compounds read low 1.01 | S. cerevisiae deletion strains, locus YLR330W, strain CHS5, active compounds read low 1 | S. cerevisiae deletion strains, locus YLR342W, strain FKS1 (second series), active compounds read low 1.02 | S. cerevisiae deletion strains, locus YLR371W, strain rom2, active compounds read low 0.993 | S. cerevisiae deletion strains, locus YLR418C, strain cdc73, active compounds read low 0.973 | S. cerevisiae deletion strains, locus YML016C, strain PPZ1, active compounds read low 1 | S. cerevisiae deletion strains, locus YML032C, strain rad52, active compounds read low 1 | S. cerevisiae deletion strains, locus YML124C, strain tub3, active compounds read low 0.999 | S. cerevisiae deletion strains, locus YMR078C, strain ctf18, active compounds read low 0.988 | S. cerevisiae deletion strains, locus YMR223W, strain ubp8, active compounds read low 0.992 | [14] 0.992 | [15] 1.02 | S. cerevisiae deletion strains, locus YNL067W, strain RPL9B, active compounds read low 1.02 | S. cerevisiae deletion strains, locus YNL128W, strain TEP1, active compounds read low 1.02 | [16] 1.01 | S. cerevisiae deletion strains, locus YNL233W, strain BNI4, active compounds read low 1.02 | S. cerevisiae deletion strains, locus YNL250W, strain rad50, active compounds read low 0.967 | S. cerevisiae deletion strains, locus YNL271C, strain bni1, active compounds read low 0.977 | S. cerevisiae deletion strains, locus YNL298W, strain CLA4, active compounds read low 0.986 | S. cerevisiae deletion strains, locus YNL307C, strain MCK1, active compounds read low 0.995 | [17] 1.01 | S. cerevisiae deletion strains, locus YNR052C, strain pop2, active compounds read low 1 | S. cerevisiae deletion strains, locus YOL006C, strain TOP1, active compounds read low 1.01 | S. cerevisiae deletion strains, locus YOL012C, strain htz1 0.992 | S. cerevisiae deletion strains, locus YOL147C, strain pex11, active compounds read low 0.996 | S. cerevisiae deletion strains, locus YOR061W, strain CKA2, active compounds read low 1 | S. cerevisiae deletion strains, locus YOR069W, strain VPS5, active compounds read low 1.01 | S. cerevisiae deletion strains, locus YOR136W, strain idh2, active compounds read low 0.993 | S. cerevisiae deletion strains, locus YOR144C, strain elg1, active compounds read low 1 | S. cerevisiae deletion strains, locus YOR184W, strain ser1, active compounds read low 1.01 | S. cerevisiae deletion strains, locus YOR316C, strain cot1, active compounds read low 0.996 | [18] 1.03 | [19] 1 | S. cerevisiae deletion strains, locus YPR119W, strain clb2, active compounds read low 0.993 | S. cerevisiae deletion strains, locus YPR141C, strain kar3, active compounds read low 0.973 | S. cerevisiae deletion strains, locus YPR163C, strain tif3, active compounds read low 0.987 | S. cerevisiae deletion strains, locus YPR167C, strain met16, active compounds read low 0.999 | S. cerevisiae deletion strains, strain wtn01, active compounds read low 0.994 | S. cerevisiae strains, strain wild type, active compounds read low 1.01

N#Cc1cc(I)c(C#N)c(I)c1
inactive: [4] 0.978 | [6] 0.981 | [8] 0.988 | [11] 0.973 | [12] 0.905 | S. cerevisiae deletion strains, locus YLR085C, strain ARP6, active compounds read low 0.949 | [13] 0.94 | S. cerevisiae deletion strains, locus YML094W, strain GIM5, active compounds read low 0.98 | [15] 0.961 | S. cerevisiae deletion strains, locus YNL298W, strain CLA4 (second series), active compounds read low 0.937 | S. cerevisiae deletion strains, locus YNR030W, strain Alg12, active compounds read low 0.949 | [19] 0.979 | S. cerevisiae deletion strains, locus YPR135W, strain CTF4, active compounds read low 1.01
active: [1] 0.765 | [2] 0.771 | [3] 0.72 | [5] 0.782 | [7] 0.693 | S. cerevisiae deletion strains, locus YHR087W, strain rtc3, active compounds read low 0.737 | [9] 0.777 | [10] 0.693 | S. cerevisiae deletion strains, locus YLR058C, strain SHM2 (second series), active compounds read low 0.733 | S. cerevisiae deletion strains, locus YMR219W, strain ESC1, active compounds read low 0.786 | [14] 0.775 | [16] 0.746 | [17] 0.75 | [18] 0.643
